The source of these data is PubChem BioAssay.

Calls of active or inactive are those of the source.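 How the source made its calls, unless noted: active means NADPH fluorescence slope more negative than the mean of all samples by about 3 SD, 99.7% confidence; inactive means the rest.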

Assay [1] can be described thus: inhibitors of TNFa-induced NFkB p65 translocation, primary screen, imaging, HUVEC, MLSMR starter and 10KST1 sets (AID 438;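 active means inhibition above 20% together with a positive visual image hit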;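 further: compound added about 3h40 before a 20 min TNFalpha stimulation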;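 on inhibition: signal is the nuclear over cytoplasmic p65 intensity ratio per well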). Conditions: HUVEC TNFa-induced p65 nuclear translocation; cell count: measured here: nuclei count (cytotoxicity indicator), at 2.08 µM; inhibition: at 2 µM, stronger effect = higher value, 0% TNFa-plus-vehicle, 100% no-TNFa wells.
A short description of assay [2]: inhibitors of mutant huntingtin aggregation, primary screen, imaging, exon1htt(103Q)mCFP cells, high-content imaging (AID 483;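 active means visual image review flags a hit and inhibition of aggregation exceeds 20%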;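 further: compound exposure lasted 3 days before fixation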;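 on nuclei count: percent of the per-plate median nuclei count of sample wells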). To be noted: exon1htt(103Q)mCFP cell line, aggregate imaging, at 2 µM; inhibition of aggregation: stronger effect = higher value; nuclei count: measured here: cell count, toxicity.
Assay [3] in a line: inhibitors of E-selectin induction by TNFa, primary screen, imaging, HUVEC, immunofluorescence, MLSMR starter and 10KST1 sets (AID 487;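 active means visually confirmed hit in the image check and inhibition above 20%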;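 on inhibition: signal is fraction of cell area covered by stained E-selectin grains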;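 on nuclei count: 100% = median nuclei count of all wells on the same plate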). Conditions: HUVEC TNFalpha-induced E-selectin immunofluorescence imaging, at 2 µM; inhibition: stronger effect = higher value; nuclei count: measured here: cell number, toxicity.
The target in assay [4] is Voltage-gated potassium channel subunit beta-2 (Rattus norvegicus) (UniProt P62483). Briefly: KvBeta enzyme negative modulators, primary screen, biochemical, NADPH fluorescence (AID 622;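 active means fluorescence slope higher than the sample average by over 3 SD, cut at about -0.22 in these data, passing the limit was not always enough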;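 further: slope of raw intensity against log time taken from 70 to 1610 s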). To be noted: recombinant KvBeta, 4-cyanobenzaldehyde reduction, at 10 µM, stronger effect = higher value.
For assay [5] the target is unchanged. Briefly: KvBeta positive modulators, primary screen, biochemical, NADPH fluorescence (AID 623).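 Further: fluorescence intensity change per second fitted from 20 to 320 s.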 Conditions: Recombinant KvBeta, NADPH fluorescence decrease slope, 10 min; at 10 µM; stronger effect = lower value.
For assay [6], the target named is Alpha-2C adrenergic receptor (Homo sapiens) (UniProt P18825). In words: modulators of alpha2C/GIRK thallium flux, primary screen, cell-based, HEK293 alpha2C/GIRK1/2 (AID 624;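 active means fluorescence slope after compound addition differing from the mean of all screened samples at 99.7% confidence, in either direction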;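 further: slope of fluorescence ratio to pre-addition baseline per second over 15 to 24 s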). Conditions: thallium flux BTC fluorescence, at 10 µM, actives lie on both sides.
Assay [7] is described as follows: inhibitors of Sendai virus-induced IRF3 signaling, primary screen, TLR/RLR signaling modifier project, cell-based, Sendai virus stimulus, luciferase, 10K MLSCN set (AID 602276;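 active means inhibition at or above 50% at 10 µM; inactive means inhibition below 50%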;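 further: firefly luciferase from ISG56 promoter only with Renilla not read in this screen; 0% = Sendai virus plus DMSO and 100% = medium plus DMSO without virus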). To be noted: HEK293 RL24 IRF3 luciferase reporter, at 10 µM, stronger effect = higher value. On the technique in general: Reporter assays use an easily measured gene product as a stand-in for the process of interest.

Assay [8] in a line: inhibitors of poly I:C-induced TLR3 signaling, primary screen, cell-based, poly I:C stimulus, luciferase, 10K MLSCN set (AID 602277;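 active means inhibition of the reporter signal at or above 50%; inactive means inhibition below 50%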). To be noted: HEK293-TLR3 RL24 IRF3 luciferase reporter, at 10 µM, stronger effect = higher value.

Sequence of Voltage-gated potassium channel subunit beta-2 (Rattus norvegicus) (P62483 whole entry, looked up): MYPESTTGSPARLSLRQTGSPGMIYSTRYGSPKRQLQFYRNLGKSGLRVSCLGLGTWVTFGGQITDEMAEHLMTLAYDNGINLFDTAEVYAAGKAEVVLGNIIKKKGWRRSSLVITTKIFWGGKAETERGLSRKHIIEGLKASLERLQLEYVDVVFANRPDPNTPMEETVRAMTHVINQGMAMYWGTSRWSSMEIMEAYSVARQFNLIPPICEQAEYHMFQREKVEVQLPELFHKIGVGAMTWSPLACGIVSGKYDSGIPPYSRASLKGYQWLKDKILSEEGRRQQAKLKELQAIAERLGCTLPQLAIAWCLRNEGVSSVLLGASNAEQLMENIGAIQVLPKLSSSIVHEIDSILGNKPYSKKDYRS
Sequence of Alpha-2C adrenergic receptor (Homo sapiens) (P18825 whole entry, looked up): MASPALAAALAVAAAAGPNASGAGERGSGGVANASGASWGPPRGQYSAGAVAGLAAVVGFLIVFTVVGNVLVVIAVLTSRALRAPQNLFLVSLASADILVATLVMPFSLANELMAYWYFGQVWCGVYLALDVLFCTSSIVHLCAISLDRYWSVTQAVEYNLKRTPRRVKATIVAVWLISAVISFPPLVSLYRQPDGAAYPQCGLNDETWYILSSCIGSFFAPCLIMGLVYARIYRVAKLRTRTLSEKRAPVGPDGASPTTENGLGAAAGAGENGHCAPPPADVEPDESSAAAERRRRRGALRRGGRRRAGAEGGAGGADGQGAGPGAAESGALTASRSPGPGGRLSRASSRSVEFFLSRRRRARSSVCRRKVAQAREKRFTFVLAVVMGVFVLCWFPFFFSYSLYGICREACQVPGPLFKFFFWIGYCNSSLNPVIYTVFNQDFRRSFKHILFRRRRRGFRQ

Consider `O=C(COc1ccccc1)Nc1ccccc1N1CCN(c2ccccc2)CC1`, for which, in assay [1], the cell count turned out to be 672. The inhibition in assay [1] is 10.8% (inactive); in assay [3], -71.5% (inactive); in assay [7], 16.7% (inactive); in assay [8] it was 3.18% (inactive). The inhibition of aggregation in assay [2] is -7.4% (inactive). The values for the nuclei count in assay [2] and in assay [3] were 84.2% and 110%, respectively. Further, the fluorescence slope in assay [4] is -0.609 (inactive). Besides, the NADPH fluorescence slope in assay [5] was -3.5e-05 (inactive). In assay [6], the slope was 0.00412 (inactive).
Take `CC(C)COc1ccc(-c2nnn(CC(=O)N3CCCC3)n2)cc1`: the cell count in assay [1] turned out to be 473. In addition, the inhibition is -5.5% (inactive) in assay [1], 19.6% (inactive) in assay [3], -2.78% (inactive) in assay [7] and -17.8% (inactive) in assay [8]. Further, the inhibition of aggregation in assay [2] is -13.3% (inactive). The nuclei count in assay [2] amounted to 106%; in assay [3] it was 109%. For the same compound, the fluorescence slope in assay [4] is -0.564 (inactive). Also, the NADPH fluorescence slope in assay [5] was -5.5e-05 (inactive). In assay [6], the slope is 0.00381 (inactive).
With `COc1ccc(-n2cnnc2SCCC#N)cc1`, in assay [1], the cell count was determined as 520. Further, the inhibition in assay [1] was -3.8% (inactive); in assay [3] it was -115% (inactive); in assay [7], 6.27% (inactive); in assay [8] it was 12% (inactive). In addition, in assay [2], the inhibition of aggregation was -0.2% (inactive). Moreover, the nuclei count was 82.5% in assay [2] and 122% in assay [3]. In assay [4], the fluorescence slope was -0.549 (inactive). Also, the NADPH fluorescence slope in assay [5] was -2.7e-05 (inactive). The slope in assay [6] was 0.00567 (inactive).
For `CS(=O)(=O)NCc1ccc(C(=O)NCc2ccccc2)cc1`, in assay [1], the cell count worked out at 640. The inhibition is 3.3% (inactive) in assay [1], -19.7% (inactive) in assay [3], -0.454% (inactive) in assay [7] and 5.61% (inactive) in assay [8]. Besides, the inhibition of aggregation in assay [2] was 0% (inactive). For the same compound, the results for the nuclei count in assay [2] and in assay [3] were 104% and 109%, respectively. In addition, the fluorescence slope in assay [4] was -0.415 (inactive). Besides, the NADPH fluorescence slope in assay [5] was -3.9e-05 (inactive). Besides, the slope in assay [6] was 0.003 (inactive).
As for `Cn1c(=O)oc2cc(S(=O)(=O)NC3CCN(Cc4ccccc4)CC3)ccc21`, in assay [1], the cell count turned out to be 621. Moreover, the inhibition in assay [1] is -6.3% (inactive); in assay [3] it was -37.9% (inactive); in assay [7] it was 10.4% (inactive); in assay [8], 33.8% (inactive). Also, in assay [2], the inhibition of aggregation is 59.7% (active). For the same compound, the nuclei count in assay [2] was found to be 70.5%; in assay [3] it was 99.7%. For the same compound, the fluorescence slope in assay [4] was -0.57 (inactive). The NADPH fluorescence slope in assay [5] is 1.4e-06 (inactive). Also, in assay [6], the slope is 0.0068 (inactive).
Consider `O=C(NCC(c1cccnc1)N1CCN(c2ccc(F)cc2)CC1)OCc1ccccc1` (centres undefined), for which the cell count in assay [1] was found to be 568. Moreover, the inhibition in assay [1] was -6.4% (inactive); in assay [3], -34.3% (inactive); in assay [7], 17.1% (inactive); in assay [8] it was 1.38% (inactive). Besides, in assay [2], the inhibition of aggregation was -3.7% (inactive). For the same compound, the figures for the nuclei count in assay [2] and in assay [3] were 128% and 126%, respectively. Moreover, the fluorescence slope in assay [4] was -0.605 (inactive). In addition, in assay [5], the NADPH fluorescence slope was 7e-06 (inactive). Also, the slope in assay [6] was 0.00599 (inactive).
Regarding `C=CCNC(=O)C1CC(=O)N(c2ccc(OCC(=O)Nc3ccc(OC)cc3)cc2)C1` (centres undefined), the cell count in assay [1] amounted to 393. The inhibition is 0.7% (inactive) in assay [1], -93.7% (inactive) in assay [3], 5.59% (inactive) in assay [7] and 5.9% (inactive) in assay [8]. Also, in assay [2], the inhibition of aggregation is 7.7% (inactive). Also, the nuclei count in assay [2] was 104%; in assay [3], 128%. The fluorescence slope in assay [4] is -0.339 (inactive). The NADPH fluorescence slope in assay [5] is -4.8e-05 (inactive). Further, the slope in assay [6] was 0.00432 (inactive).
Consider `Cc1ccc(Nc2cc(-n3nc(C)cc3C)ncn2)cc1`, for which, in assay [1], the cell count turned out to be 378. Further, the inhibition in assay [1] is 5.2% (inactive); in assay [3] it was -14.1% (inactive); in assay [7] it was -0.371% (inactive); in assay [8], -15.8% (inactive). Further, the inhibition of aggregation in assay [2] was -9.7% (inactive). Also, the results for the nuclei count in assay [2] and in assay [3] were 99.7% and 101%, respectively. In assay [4], the fluorescence slope is -0.442 (inactive). For the same compound, the NADPH fluorescence slope in assay [5] is -3.4e-05 (inactive). Also, the slope in assay [6] is 0.00717 (inactive).
Regarding `Cc1nn(-c2nc3ccccc3s2)c(C)c1Oc1ccccc1O`, the cell count in assay [1] was 591. The inhibition was -9.8% (inactive) in assay [1], -154% (inactive) in assay [3], 2.14% (inactive) in assay [7] and -97.7% (inactive) in assay [8]. The inhibition of aggregation in assay [2] was -19.1% (inactive). In addition, the results for the nuclei count in assay [2] and in assay [3] were 107% and 161%, respectively. Besides, the fluorescence slope in assay [4] is -0.437 (inactive). Further, the NADPH fluorescence slope in assay [5] is -2.9e-06 (inactive). In addition, the slope in assay [6] was 0.00527 (inactive).
For `COc1ccc(OCC(=O)Nc2ccc(N3CCOCC3)c(Cl)c2)cc1`, in assay [1], the cell count worked out at 651. Besides, the inhibition in assay [1] is 7.5% (inactive); in assay [3], -144% (inactive); in assay [7], 10.5% (inactive); in assay [8] it was 5.62% (inactive). Moreover, the inhibition of aggregation in assay [2] was -18.9% (inactive). Further, the nuclei count in assay [2] was found to be 101%; in assay [3], 109%. Moreover, the fluorescence slope in assay [4] is -0.488 (inactive). In addition, in assay [5], the NADPH fluorescence slope is -1.5e-05 (inactive). Moreover, the slope in assay [6] is 0.00692 (inactive).
On to `COc1ccc2[nH]c(=O)c(CN(Cc3cccs3)Cc3nnnn3C(C)(C)C)cc2c1`, for which the cell count in assay [1] was 713. For the same compound, the inhibition in assay [1] was 29.2% (inactive); in assay [3], 12.5% (inactive); in assay [7], 10% (inactive); in assay [8], 7.17% (inactive). In addition, the inhibition of aggregation in assay [2] was 1.1% (inactive). The nuclei count in assay [2] stood at 111%; in assay [3] it was 88.8%. In addition, in assay [4], the fluorescence slope is -0.417 (inactive). The NADPH fluorescence slope in assay [5] is -3.6e-05 (inactive). In addition, the slope in assay [6] is 0.00579 (inactive).
On to `CC(Oc1ccccc1)C(=O)Nc1ccc(S(=O)(=O)NCC2CCCO2)cc1` (centres undefined), for which, in assay [1], the cell count was 377. In addition, the inhibition is 5% (inactive) in assay [1], -84.8% (inactive) in assay [3], 20.7% (inactive) in assay [7] and 98.9% (active) in assay [8]. In addition, in assay [2], the inhibition of aggregation was 17.7% (inactive). Moreover, the figures for the nuclei count in assay [2] and in assay [3] were 81.9% and 99.2%, respectively. Moreover, the fluorescence slope in assay [4] is -0.411 (inactive). Besides, the NADPH fluorescence slope in assay [5] is 1.4e-05 (inactive). Moreover, in assay [6], the slope is 0.00888 (inactive).
`O=C(c1ccc(Br)o1)N(Cc1ccccc1)c1ccccn1`: the cell count in assay [1] turned out to be 386. The inhibition in assay [1] was -5.9% (inactive); in assay [3], 5.4% (inactive); in assay [7], 5.65% (inactive); in assay [8] it was -0.317% (inactive). Further, in assay [2], the inhibition of aggregation is 13.3% (inactive). In addition, the values for the nuclei count in assay [2] and in assay [3] were 102% and 107%, respectively. Also, the fluorescence slope in assay [4] is -0.43 (inactive). For the same compound, in assay [5], the NADPH fluorescence slope is 5.2e-05 (inactive). Further, the slope in assay [6] was 0.00529 (inactive).
`CCc1nnc(NC(=O)c2ccc(S(=O)(=O)NCC(C)C)cc2)s1`: the cell count in assay [1] stood at 494. The inhibition in assay [1] is -4.1% (inactive); in assay [3], -73.7% (inactive); in assay [7], -15.9% (inactive); in assay [8] it was -61.5% (inactive). In addition, the inhibition of aggregation in assay [2] is -18.5% (inactive). The nuclei count was found to be 100% in assay [2] and 210% in assay [3]. Moreover, the fluorescence slope in assay [4] was -0.491 (inactive). The NADPH fluorescence slope in assay [5] was -3.9e-05 (inactive). The slope in assay [6] was 0.00682 (inactive).

The inhibition is the change of the read-out against control, counted positive when it falls.
